Source: PubChem BioAssay AID489037 (National Center for Advancing Translational Sciences (NCATS), 2010)
Results filed as inconclusive are left out. Active and inactive are the calls of the source. Calls come from the whole dose curve; as a rule, active = well fitted inhibition curve with a large enough effect; inconclusive = small, poorly fitted or top-dose-only effect, or effect the other way; inactive = no such curve, though single readings can be large or run the other way.

Target: Nuclear receptor ROR-gamma (Mus musculus) (UniProt P51450)
Sequence (P51450 whole entry, looked up): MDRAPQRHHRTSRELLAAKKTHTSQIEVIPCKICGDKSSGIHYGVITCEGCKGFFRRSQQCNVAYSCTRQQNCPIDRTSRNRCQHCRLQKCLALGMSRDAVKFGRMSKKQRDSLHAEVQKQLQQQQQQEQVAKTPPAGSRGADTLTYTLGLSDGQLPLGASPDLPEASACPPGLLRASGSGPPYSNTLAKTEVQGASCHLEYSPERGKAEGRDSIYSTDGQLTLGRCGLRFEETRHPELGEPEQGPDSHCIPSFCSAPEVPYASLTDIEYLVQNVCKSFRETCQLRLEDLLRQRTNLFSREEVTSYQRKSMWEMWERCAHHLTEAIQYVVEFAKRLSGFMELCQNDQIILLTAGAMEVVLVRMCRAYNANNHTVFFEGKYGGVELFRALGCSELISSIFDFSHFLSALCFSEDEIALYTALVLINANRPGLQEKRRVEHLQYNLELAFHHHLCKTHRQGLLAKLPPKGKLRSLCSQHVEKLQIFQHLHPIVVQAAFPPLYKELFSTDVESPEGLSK
Test: Secondary confirmation assay for inhibitors of ROR gamma transcriptional activity
Settings: Drosophila S2 Gal4-RORgamma UAS-luciferase reporter, 20 h
Excerpt: NIH Molecular Libraries Probe Production Network [MLPCN] NIH Chemical Genomics Center [NCGC] MLPCN Grant: R03 DA026211-01 Assay Provider: Dan Littman, New York University Keywords: NIH Roadmap, MLPCN, MLI, MLSMR, qHTS, NCGC, qHTS, nuclear hormone receptor, retinoic acid-related orphan receptor, ROR gamma Assay Overview: The retinoic acid-related orphan receptor (ROR) gamma is a transcription factor that has a central role in the differentiation of Th17 cells, a subset of T helper cells that secrete the inflammatory cytokines IL-17, IL-17F, and IL-22. Th17 cells have been implicated in graft versus host disease, autoimmune disease and asthma. ROR gamma is induced in naive T helper cells in the presence of TGF-beta combined with IL-6, IL-21, or IL-23, and thereafter directs the expression of the Th17 lineage cytokines. To study the mechanism of action of ROR gamma, an insect cell-based assay was screened. […] Small molecule inhibitors of ROR gamma activity are detected by a decrease in luciferase reporter activity.
Assay Protocol Summary: For screening, 600 cells in 4 uL/well were dispensed into white solid 1536-well plates (Grenier) using a solenoid-based dispenser. […] After addition of 1.5 uL Photinus luciferase detection reagent, the plates were incubated 10 min at ambient temperature and then read by an ViewLux (Perkin Elmer) to detect luminescence. […]

With CO[C@H]1[C@@H](O)CC(OC2[C@@H](O)CC(OC3[C@@H](O)C[C@H](OC4CC[C@@]5(C)C(CCC6C5CC(O)[C@]5(C)[C@H](C7=CC(=O)OC7)CCC65O)C4)O[C@@H]3C)O[C@@H]2C)O[C@@H]1C (some centres not stated) the Potency was 1820 nM (active).
CC1OC(O[C@@H]2C(O)CC(O[C@@H]3C(O)C[C@@H](OC4CC[C@@]5(C)C6CC[C@]7(C)C(C8=CC(=O)OC8)C(O)C[C@@]7(O)[C@H]6CC[C@@H]5C4)OC3C)OC2C)CC(O)C1O (some centres not stated) was tested, and the Potency was 4070 nM (active).
